# From PubChem BioAssay (EPA / NIEHS)
# Records with an inconclusive call do not appear. Active and inactive are the calls of the source. How the source made its calls, unless noted: active means hit-call score of the fitted dose curve at least 0.9, where 1 is the maximum; inactive means score below 0.9.
# Legend:
# [1] = TOX21_TR_RXR_BLA_Antagonist_Followup_viability: Viability Assessment in the Tox21 Thyroid Hormone Receptor beta Retinoid X Receptor alpha (RXRa) Antagonism Beta-lactamase (BLA) Follow-Up Assay (AID 2283979; active means hit-call score of the fitted dose curve at least 0.9, where 1 is the maximum)
# Outline: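 RXRa-UAS-bla HEK293T cells seeded 2,500/well in phenol red-free DMEM with 2% charcoal-stripped FBS, attached 5 h, then exposed to compounds at 11 concentrations in triplicate for 16 h at 37C/5% CO2. Viability read by CellTiter-Glo ATP luminescence; bidirectional fit versus DMSO.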
# [2] = target: Nucleoli Translocation, AR (gene 367) (UniProt P10275); assay: UPITT_HCI_U2OS_AR_TIF2_Nucleoli_Antagonist: University of Pittsburgh U2OS Androgen Receptor-Transcriptional Intermediary Factor 2 (AR-TIF2) Antagonism High Content Imaging Assay for Nucleoli Translocation (AID 2283997; active means hit-call score of the fitted dose curve at least 0.9, where 1 is the maximum)
# Outline: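 U2OS cells expressing RFP-tagged human AR and GFP-tagged TIF2 were imaged by high-content fluorescence microscopy for red AR signal in the nucleolar region. Compounds were screened at 20 uM final (0.2% DMSO), with activity fitted relative to DHT as baseline.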
# [3] = target: Ratio of Nucleoli Translocation and Cytoplasm, AR (gene 367) (UniProt P10275); assay: UPITT_HCI_U2OS_AR_TIF2_Nucleoli_Cytoplasm_Ratio_Antagonist: University of Pittsburgh U2OS Androgen Receptor-Transcriptional Intermediary Factor 2 (AR-TIF2) Antagonism High Content Imaging Assay for Ratio of Nucleoli Translocation and Cytoplasm (AID 2283999; active means hit-call score of the fitted dose curve at least 0.9, where 1 is the maximum;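 further: antagonists lower the DHT-driven ratio of nucleolar to cytoplasmic red signal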)
# Outline: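 Human osteosarcoma U2OS line, AR fused to RFP, coactivator TIF2 fused to GFP. Cpds 20 uM final, 0.2% DMSO (screen); 0.195–50 uM final, 0.5% DMSO (CRC). Endpoint: nucleoli/cytoplasm red signal ratio, DHT as baseline, loss-of-signal antagonist mode.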
# [4] = target: Ratio of Nucleoli Translocation and Cytoplasm, AR (gene 367) (UniProt P10275); assay: UPITT_HCI_U2OS_AR_TIF2_Nucleoli_Cytoplasm_Ratio_Agonist: University of Pittsburgh U2OS Androgen Receptor-Transcriptional Intermediary Factor 2 (AR-TIF2) Agonism High Content Imaging Assay for Ratio of Nucleoli Translocation and Cytoplasm (AID 2284000; active means hit-call score of the fitted dose curve at least 0.9, where 1 is the maximum;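 further: hits raise the red nucleolar to cytoplasm ratio above vehicle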)
# Outline: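 U2OS cells expressing RFP-tagged human AR and GFP-tagged TIF2 were imaged by high-content fluorescence microscopy. The endpoint is the ratio of nucleolar to cytoplasmic red fluorescence, fitted for gain of signal relative to DMSO. Concentration-response spanned 0.195 to 50 uM final (0.5% DMSO).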
# [5] = CCTE_Shafer_MEA_acute_spike_number: CCTE's Neural Acute Assay for Total Number of Spikes, Shafer Lab (AID 2284008);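 on AC50: curve fitted for decrease in spike count so AC50 reflects inhibitors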
# Outline: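 Read-out is the total spike count over 40 min, expressed as percent change from each well's own pre-treatment baseline and fitted in the loss direction against DMSO. Rat cortical neurons were exposed at 0.03-40 uM on DIV 13 or 15.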
# [6] = CCTE_Harrill_HTTr_Apoptosis_MCF7: CCTE's 6-hour Apoptosis Assessment for the High-Throughput Transcriptomics (HTTr) Platform, in MCF-7 cells cultured in DMEM + 10% fetal bovine serum, Harrill Lab (AID 2284011)
# Outline: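 MCF-7 (DMEM + 10% FBS), 384-well; 8-pt dilution series, 6 h chemical exposure; caspase-3/7 activation via CellEvent Caspase 3/7 Green, HCI; bidirectional fit vs DMSO.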
# [7] = system: DIO1 (gene 1733); assay: CCTE_GLTED_hDIO1: CCTE's human Deiodinase 1 (DIO1) Inhibition Assay, Great Lakes Toxicology and Ecology Division (GLTED) Lab (AID 2283987; active means hit-call score of the fitted dose curve at least 0.9, where 1 is the maximum;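 further: isolated human DIO1 enzyme in a cell-free setup rather than cells; enzyme activity read as free iodide liberated from substrate via Sandell-Kolthoff colorimetry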)
# Outline: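 Inhibition of human deiodinase 1 is scored as reduced iodide liberation after a 3 h enzyme–chemical incubation, detected colorimetrically by the Sandell-Kolthoff reaction against DMSO controls.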
# [8] = CCTE_Simmons_MITO_basal_resp_rate: CCTE's HepG2 Seahorse XF Respirometric Screening Assay at Basal Respiratory State, Simmons Lab (AID 2284001); conditions: actives raise or lower the signal
# Outline: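 HepG2 cells were given test chemicals at 7 concentrations, 125 nM to 100 uM final, and oxygen consumption rate was read every 6 min (3 min mix, 3 min measure) over 72 min. Basal-phase OCR was fitted bidirectionally against DMSO.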
# [9] = CCTE_Simmons_MITO_max_resp_rate: CCTE's HepG2 Seahorse XF Respirometric Screening Assay at Maximal Respiratory State [uncoupled], Simmons Lab (AID 2284002); conditions: actives raise or lower the signal
# Outline: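 Read-out is oxygen consumption rate at maximal respiration, taken after FCCP uncoupling of compound-treated HepG2 cells. Seven final concentrations from 125 nM to 100 uM were tested, each in three biological replicates.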
# [10] = CCTE_Simmons_MITO_inhib_resp_rate: CCTE's HepG2 Seahorse XF Respirometric Screening Assay at Inhibited Respiratory State [full ETC block], Simmons Lab (AID 2284006); conditions: actives raise or lower the signal
# Outline: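 Compound injected onto HepG2 cells (125 nM–100 uM final, 7 points); FCCP then rotenone/antimycin A added. Oxygen consumption read every 6 min (3 min mix, 3 min measure) for 72 min. Inhibited-state OCR fitted against DMSO.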
# [11] = CCTE_Simmons_MITO_viability: CellTiter-Glo Viability Assessment for CCTE's HepG2 Seahorse XF Respirometric Screening Assay [post-hoc], Simmons Lab (AID 2284007; active means hit-call score of the fitted dose curve at least 0.9, where 1 is the maximum)
# Outline: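 After the Seahorse oxygen-consumption sequence (basal, FCCP, rotenone/antimycin A; 72 min total), HepG2 viability was scored as ATP content by bioluminescence. Chemicals ran at seven concentrations up to 100 uM final for 90 min.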
# [12] = CCTE_Harrill_HTTr_Viability_MCF7: CCTE's 6-hour Cell Viability Assessment for the High-Throughput Transcriptomics (HTTr) Platform, in MCF-7 cells cultured in DMEM + 10% fetal bovine serum, Harrill Lab (AID 2284010)
# Outline: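 Cells were dosed with chemicals in an eight-point dilution series, imaged 6 hours later for propidium iodide uptake, and the endpoint was analyzed by bidirectional fitting against DMSO as negative control.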
# Chain of Ratio of Nucleoli Translocation and Cytoplasm, AR (gene 367) (P10275 whole entry, looked up, the tested form may be a part): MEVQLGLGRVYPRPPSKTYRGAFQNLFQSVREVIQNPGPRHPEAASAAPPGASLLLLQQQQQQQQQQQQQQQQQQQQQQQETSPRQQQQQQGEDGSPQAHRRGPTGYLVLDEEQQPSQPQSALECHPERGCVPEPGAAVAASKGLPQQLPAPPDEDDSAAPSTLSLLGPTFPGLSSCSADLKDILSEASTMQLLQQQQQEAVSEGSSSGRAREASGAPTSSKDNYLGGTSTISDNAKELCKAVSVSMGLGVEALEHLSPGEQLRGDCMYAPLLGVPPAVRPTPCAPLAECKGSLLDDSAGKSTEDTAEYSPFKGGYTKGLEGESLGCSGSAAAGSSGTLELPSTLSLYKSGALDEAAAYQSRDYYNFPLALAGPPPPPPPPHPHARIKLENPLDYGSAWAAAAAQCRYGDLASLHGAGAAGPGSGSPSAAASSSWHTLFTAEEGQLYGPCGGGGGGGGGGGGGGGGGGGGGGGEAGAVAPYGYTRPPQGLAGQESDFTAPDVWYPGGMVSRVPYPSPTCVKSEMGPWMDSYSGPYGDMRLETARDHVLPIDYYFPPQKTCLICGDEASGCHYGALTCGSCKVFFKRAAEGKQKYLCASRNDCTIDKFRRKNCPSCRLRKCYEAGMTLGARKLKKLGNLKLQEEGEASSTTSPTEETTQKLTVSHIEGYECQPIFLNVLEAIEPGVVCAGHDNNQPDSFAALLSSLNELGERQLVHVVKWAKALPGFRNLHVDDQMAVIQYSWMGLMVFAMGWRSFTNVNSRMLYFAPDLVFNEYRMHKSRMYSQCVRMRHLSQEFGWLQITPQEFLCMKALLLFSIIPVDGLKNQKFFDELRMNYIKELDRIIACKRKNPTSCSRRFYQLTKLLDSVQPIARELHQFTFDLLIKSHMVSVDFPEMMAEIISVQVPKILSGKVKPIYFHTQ
# Chain of Nucleoli Translocation, AR (gene 367) (P10275 whole entry, looked up): as the sequence (P10275 whole entry, looked up, the tested form may be a part) above
compound,measurement,setting,value
COc1cc(C(=O)NC2CCN(C)CC2)ccc1Nc1ncc2c(n1)N(C1CCCC1)CC(F)(F)C(=O)N2C,AC50,[1],26 µM (active)
same,outcome,[2],inactive
same,outcome,[3],inactive
same,outcome,[4],inactive
same,AC50,[5],7.05 µM (active)
same,outcome,[6],inactive
NCc1cccc(C2CCN(C(=O)c3ccc(C#Cc4ccccc4F)o3)CC2)c1,AC50,[7],88.6 µM (active)
same,AC50,[2],72.7 µM (active)
same,AC50,[3],27.2 µM (active)
same,AC50,[4],50 µM (active)
same,AC50,[8],37.2 µM (active)
same,AC50,[9],61.4 µM (active)
same,outcome,[10],inactive
same,outcome,[11],inactive
same,AC50,[5],9.02 µM (active)
same,AC50,[6],61.4 µM (active)
CCCCCCCC[Si](OCC)(OCC)OCC,outcome,[12],inactive
same,outcome,[6],inactive
CC[C@H](NC(=O)c1cc(F)ccc1NS(=O)(=O)c1cccc2cccnc12)c1ccccc1,outcome,[6],inactive
CCCCCCCCCCCO,AC50,[8],80.1 µM (active)
same,outcome,[9],inactive
same,outcome,[10],inactive
same,outcome,[12],inactive
same,outcome,[6],inactive
CC(C)(O)c1ccc(CNC(=O)c2cccnc2Oc2ccc3nonc3c2)cc1,outcome,[8],inactive
same,outcome,[9],inactive
same,outcome,[10],inactive
same,outcome,[11],inactive
same,outcome,[6],inactive
Cc1cn([C@H]2C[C@H](N=[N+]=[N-])[C@@H](CO)O2)c(=O)[nH]c1=O,outcome,[5],inactive
same,outcome,[12],inactive
same,outcome,[6],inactive
CC1=CC(=O)/C(=C(/C)O)C(=O)O1,outcome,[5],inactive
Clc1cc(Cl)c2c(c1)N=C1CCCCCN1C2,outcome,[6],inactive
CC(O)CC(C)(C)O (centres undefined),outcome,[5],inactive
same,outcome,[12],inactive
same,outcome,[6],inactive
c1ccc2n[nH]nc2c1,outcome,[5],inactive
CCCCOC(=O)CC(CC(=O)OCCCC)(OC(C)=O)C(=O)OCCCC,outcome,[12],inactive
same,outcome,[6],inactive
Cc1oc2c(NC(=O)c3c(Cl)cccc3Cl)cccc2c1C(C)(C)O,outcome,[6],inactive
Cc1cccc2ccccc12,outcome,[6],inactive
CN1C(=O)CC[C@H]1c1cccnc1,outcome,[5],inactive
same,outcome,[12],inactive
same,outcome,[6],inactive
COc1cccc([C@H](O)C2CCN(CCc3ccc(F)cc3)CC2)c1OC,AC50,[5],2.87 µM (active)
same,outcome,[12],inactive
same,outcome,[6],inactive
O=CCCCC=O,outcome,[6],inactive
Cc1ncc(CO)c(CO)c1O,outcome,[12],inactive
same,outcome,[6],inactive
CCCCCc1ccc(N)cc1,outcome,[6],inactive
COc1ccc2cc(S(=O)(=O)N[C@H](CC(=O)N[C@H](Cc3ccc(CN4[C@H](C)CCC[C@@H]4C)cc3)C(=O)N(C)C(C)C)c3ccc4c(c3)OCO4)ccc2c1,outcome,[6],inactive
c1ccc(C[n+]2cccc3ccccc32)cc1,outcome,[6],inactive
O=c1[nH]sc2ccccc12,AC50,[5],0.0259 µM (active)
same,outcome,[6],inactive
Clc1ccccc1C(c1ccccc1)(c1ccccc1)n1ccnc1,AC50,[5],5.01 µM (active)
same,outcome,[12],inactive
same,outcome,[6],inactive
